Growth data for 14 compounds are collected here from PubChem BioAssay (NCI).

This is part of a sample that, as a whole, favours compounds with a hit. Of some 83,000 tested, about 20% had one in any assay.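 In brief: 96-well plates, 48 h treatment, single concentration, percent growth endpoint.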 Values without a mark were called inactive. Activity calls are given as the source filed them. Rule for the calls: active = growth percent below 10; inactive = the rest.

Test systems include NCI-H23 lung; NCI-H226 lung; NCI-H322M lung; HOP-62 NSCLC; NCI-H460 lung; HOP-92 NSCLC; NCI-H522 lung; A549/ATCC NSCLC; 786-0 renal; COLO 205 colon.
Common to all, as to assay: NCI-60 one-dose screen, 48 h (100 = growth as untreated, 0 = no growth, -100 = all killed)
Common to all, as to settings: 10 µM

Regarding `Cc1cc(OI)c(C(C)C)cc1-c1cc(C(C)C)c(OI)cc1C`, the growth in the test on NCI-H23 lung was 94.9%; in the test with NCI-H226 lung, 93.7%; in the test with NCI-H322M lung, 95.9%; in the test with HOP-62 NSCLC, 84.9%; in the test with NCI-H460 lung, 106%; in the test with HOP-92 NSCLC, 101%. For the same compound, the growth in the test with NCI-H522 lung is 94.5%; in the test on A549/ATCC NSCLC it was 94.3%; in the test on 786-0 renal, 103%; with COLO 205 colon it was 114%.
Consider `O=C1c2cc(Cl)ccc2-c2c(O)cc(Cl)cc21`, for which the growth is 49.3% in the test on NCI-H23 lung; 94% with NCI-H226 lung; 109% in the test on NCI-H322M lung; 89.6% with HOP-62 NSCLC; 99.5% in the test on NCI-H460 lung; 52.8% with HOP-92 NSCLC. The growth with NCI-H522 lung was 76.2%; with A549/ATCC NSCLC it was 105%; in the test on 786-0 renal, 103%; with COLO 205 colon, 92%.
For `Cc1ccc(NS(=O)(=O)c2ccccc2)c(NS(=O)(=O)c2ccccc2)c1`, the growth in the test on NCI-H23 lung is 87.1%; with NCI-H226 lung, 105%; in the test on NCI-H322M lung it was 109%; in the test with HOP-62 NSCLC, 86.5%; in the test on NCI-H460 lung it was 102%; in the test on HOP-92 NSCLC, 93.5%. The growth in the test on NCI-H522 lung was 102%; in the test on A549/ATCC NSCLC, 103%; with 786-0 renal, 108%; with COLO 205 colon it was 97.5%.
On to `COc1ccc(NC(=O)c2sc3nc4c(cc3c2N)C(O)CCC4)cc1` (stereo not given), for which the growth with NCI-H23 lung is 98.5%; with NCI-H226 lung, 101%; in the test on NCI-H322M lung, 30.6%; in the test with HOP-62 NSCLC, 117%; in the test with NCI-H460 lung it was 48.3%; with HOP-92 NSCLC, 85.2%. The growth with NCI-H522 lung is 99.8%; in the test with A549/ATCC NSCLC, 70%; in the test with 786-0 renal, 94.8%; in the test with COLO 205 colon it was 110%.
Turning to `CC1(C)Cc2c(cn(Cc3ccccc3)c2-c2ccccc2)-c2oncc21`, the growth in the test on NCI-H23 lung was 96.7%; in the test on NCI-H226 lung, 92.2%; with NCI-H322M lung, 126%; with HOP-62 NSCLC it was 107%; in the test on NCI-H460 lung, 113%; in the test with HOP-92 NSCLC it was 67.8%. Also, the growth in the test with NCI-H522 lung was 90.1%; with A549/ATCC NSCLC, 86.2%; in the test on 786-0 renal, 97.5%; in the test on COLO 205 colon it was 103%.
As for `O=[N+]([O-])c1ccc2c(c1)Cc1cc(I)ccc1-2`, the growth is 99.4% with NCI-H23 lung; 97.7% in the test on NCI-H226 lung; 104% in the test on NCI-H322M lung; 113% in the test with HOP-62 NSCLC; 98.4% in the test with NCI-H460 lung; 89.4% in the test with HOP-92 NSCLC. In addition, the growth was 95.7% in the test with NCI-H522 lung, 94.7% in the test with A549/ATCC NSCLC, 90% with 786-0 renal and 108% in the test with COLO 205 colon.
Consider `COc1ccc(Nc2ccnc(N3CCN(c4ccnc5cc(Cl)ccc45)CC3)n2)cc1`, for which the growth is 9.35% (active) in the test with NCI-H23 lung; 1.67% (active) in the test with NCI-H226 lung; 14.4% with NCI-H322M lung; 16.5% with HOP-62 NSCLC; 4.6% (active) in the test on NCI-H460 lung; -21.9% (active) with HOP-92 NSCLC. The growth is -17.9% (active) with NCI-H522 lung, 7.39% (active) with A549/ATCC NSCLC, 7.79% (active) in the test with 786-0 renal and -7.2% (active) in the test with COLO 205 colon.
On to `O=C1/C(=C/c2ccc(O)cc2)Oc2ccc(Cl)cc21`, for which the growth in the test with NCI-H23 lung is 71.4%; in the test with NCI-H226 lung it was 68.8%; with NCI-H322M lung, 82.8%; in the test on HOP-62 NSCLC it was 85.6%; in the test on NCI-H460 lung, 79.6%; with HOP-92 NSCLC it was 67.1%. Further, the growth in the test on NCI-H522 lung is -65% (active); in the test on A549/ATCC NSCLC, 79.7%; in the test on 786-0 renal, 71.4%; with COLO 205 colon, 109%.
As for `CCN(CC)CCOC(=O)c1ccc(NC(=O)Nc2cccc(Cl)c2)cc1`, the growth in the test with NCI-H23 lung is 95.8%; with NCI-H226 lung, 99.6%; with NCI-H322M lung it was 103%; in the test with HOP-62 NSCLC, 93.4%; in the test with NCI-H460 lung it was 108%; in the test on HOP-92 NSCLC, 85.1%. Further, the growth in the test with NCI-H522 lung was 86.7%; in the test on A549/ATCC NSCLC it was 91.4%; with 786-0 renal, 95.5%; with COLO 205 colon it was 105%.
Turning to `CCCCn1c(=O)[nH]c2c(c1=O)C(c1ccc(Cl)cc1)c1c([nH]c(=O)n(CCCC)c1=O)N2`, the growth with NCI-H23 lung is 90%; with NCI-H226 lung it was 96.3%; with NCI-H322M lung, 91.6%; in the test with HOP-62 NSCLC, 90.4%; in the test on NCI-H460 lung, 106%; in the test with HOP-92 NSCLC, 90.4%. The growth in the test with NCI-H522 lung is 83.3%; in the test on A549/ATCC NSCLC, 87.8%; in the test on 786-0 renal it was 93.4%; in the test on COLO 205 colon it was 105%.
In the case of `CCC(O)c1ccc(Br)cc1NC(=O)c1cccc(Cl)c1` (stereo not given), the growth with NCI-H23 lung was 28%; in the test on NCI-H226 lung, -1.35% (active); in the test on NCI-H322M lung, 29.4%; with HOP-62 NSCLC, 28%; in the test on NCI-H460 lung, 3.22% (active); with HOP-92 NSCLC, 48.6%. The growth with NCI-H522 lung was 24.2%; in the test on A549/ATCC NSCLC, 4.24% (active); with 786-0 renal it was 18.1%; in the test with COLO 205 colon, 93.9%.
In the case of `CC(=O)OC1Oc2ccccc2-c2oc(=O)c(-c3cc(=O)oc4cc(O)ccc34)cc21` (stereo not given), the growth with NCI-H23 lung is 80.8%; with NCI-H226 lung, 91.5%; in the test on NCI-H322M lung it was 89.2%; with HOP-62 NSCLC it was 93.8%; with NCI-H460 lung, 93.8%; in the test with HOP-92 NSCLC, 44.8%. Besides, the growth with NCI-H522 lung was 69.6%; in the test on A549/ATCC NSCLC, 84.3%; with 786-0 renal it was 80.4%; in the test with COLO 205 colon it was 101%.
For the compound `C=CCc1cc(Nc2c3ccc(Cl)cc3nc3ccc(OC)cc23)cc(CN(CC)CC)c1O`, the growth with NCI-H23 lung is -0.558% (active); in the test on NCI-H226 lung, 26.3%; in the test with NCI-H322M lung, 49.5%; with HOP-62 NSCLC it was 9.37% (active); in the test with NCI-H460 lung it was 4.5% (active); with HOP-92 NSCLC, -20.5% (active). Besides, the growth in the test on NCI-H522 lung was -5.89% (active); in the test with A549/ATCC NSCLC it was 13.3%; with 786-0 renal, 12.3%; with COLO 205 colon, -83.9% (active).
`COc1ccc(-c2csc(NC(=O)CO[N+](=O)[O-])n2)cc1`: the growth in the test with NCI-H23 lung is 93.4%; in the test with NCI-H226 lung, 102%; in the test with NCI-H322M lung, 96.1%; in the test with HOP-62 NSCLC, 101%; in the test with NCI-H460 lung, 94.1%; in the test on HOP-92 NSCLC, 118%. Moreover, the growth in the test on NCI-H522 lung is -39.7% (active); with A549/ATCC NSCLC it was 84.9%; with 786-0 renal, 113%; with COLO 205 colon, 89.1%.
